Measurements published in PubChem BioAssay AID2284419 (EPA ToxCast).
Records with an inconclusive call do not appear. The source made the active and inactive calls. How the source made its calls: active means hit-call score of the fitted dose curve at least 0.9, where 1 is the maximum; inconclusive means response in the unintended direction; inactive means score below 0.9.

Test system: SRY-box transcription factor 2 (SOX2) Protein Expression, Deisenroth Lab, SOX2 (gene 6657)
Experiment: CCTE_Deisenroth_DEVTOX-GLR_Meso_SOX2: CCTE's DevTox GLR-Meso Assay Evaluation of SRY-box transcription factor 2 (SOX2) Protein Expression, Deisenroth Lab
Method: CCTE_Deisenroth_DEVTOX-GLR_Meso assay is a cell-based, multiplex-readout assay that uses RUES2-GLR, a human pluripotent cell line, with measurements taken at 48 hours after chemical dosing in a 384-well microplateCCTE_Deisenroth_DEVTOX-GLR_Meso_SOX2 is 1 of 4 assay components calculated from the CCTE_Deisenroth_DEVTOX-GLR_Meso assay and it measures an the percentage of cells in an ectoderm state. Using a type of inducible fluorescent protein reporter, gain-of-signal activity can be used to understand changes in gene expression with fluorescent microscopy. The percentage of SOX2+ cells are determined by calculating the number of SOX2+ cells divided by the cell count. To generalize the intended target to other relatable targets, this assay component is annotated to the transcription factor intended target family, where the subfamily is SRY-related HMG-box.Data from the assay component CCTE_Deisenroth_DEVTOX-GLR_Meso_SOX2 was analyzed as 1 assay endpoint. The endpoint is the percent SOX2+ cell population minus the 0.2% DMSO control in the CCTE_Deisenroth_DEVTOX-GLR_Meso assay. Furthermore, this assay endpoint can be referred to as a secondary readout, because this assay has produced multiple assay endpoints where this one serves as a measure of ectoderm differentiation.
All assay protocols are aligned to the DevTox GLR-Endo assay workflow. Cells are seeded into 384-well microplates for 24 hours prior to initiating differentiation in defined media for a total duration of 48 hours. A total of two chemical exposures are administered in 24-hour intervals during the 48-hour differentiation period. At the assay termination point, cells are fixed and stained with a fluorescent dye demarcating the nucleus. High-content imaging is used to acquire brightfield and fluorescent channel images across 5 fields per well. Cell identification and mean biomarker fluorescence intensities are calculated with image analysis software to determine the total cell counts for viability assessment and the biomarker expression frequency for each lineage-dependent assay. A typical experimental design tests a 10-point concentration series (1 nM - 200 uM) for 28 compounds in single technical replicate. Assay plate controls include non-differentiated pluripotent cells (baseline control), lineage-specific differentiated cells (differentiation control), and DMSO solvent exposed differentiated cells (solvent control). Experiments typically comprise a minimum of four experimental replicates (n=4).

Compound | AC50 | outcome
CC/C(=C(/CC)c1ccc(O)cc1)c1ccc(O)cc1 | 3.63 µM (active) | 
CC1(C)S[C@@H]2[C@H](NC(=O)Cc3ccccc3)C(=O)N2[C@H]1C(=O)O |  | inactive
O=C1CCC(N2C(=O)c3ccccc3C2=O)C(=O)N1 (stereo not given) |  | inactive
Nc1cccc2c1C(=O)N(C1CCC(=O)NC1=O)C2=O (stereo not given) |  | inactive
CCN(CC)CCNC(=O)c1c(C)[nH]c(/C=C2\C(=O)Nc3ccc(F)cc32)c1C | 0.194 µM (active) | 
CC1=C(/C=C/C(C)=C/C=C/C(C)=C\C(=O)O)C(C)(C)CCC1 | 18.8 µM (active) | 
O=C1NS(=O)(=O)c2ccccc21 |  | inactive
CC(C)(c1ccc(O)cc1)c1ccc(O)cc1 | 56.6 µM (active) | 
Nc1nc2ncc(CNc3ccc(C(=O)N[C@@H](CCC(=O)O)C(=O)O)cc3)nc2c(=O)[nH]1 |  | inactive
O=c1[nH]cc(F)c(=O)[nH]1 | 19.9 µM (active) | 
CN(Cc1cnc2nc(N)nc(N)c2n1)c1ccc(C(=O)N[C@@H](CCC(=O)O)C(=O)O)cc1 | 0.0688 µM (active) | 
CS(=O)(=O)OCCCCOS(C)(=O)=O | 124 µM (active) | 
O=C1NC(=O)C(c2ccccc2)(c2ccccc2)N1 | 180 µM (active) | 
CC(=O)Nc1ccc(O)cc1 |  | inactive
CC1=C(/C=C/C(C)=C/C=C/C(C)=C/C(=O)O)C(C)(C)CCC1 | 7.53 µM (active) | 
